Out of some 39,000 compounds screened, about 3,300 (8.5%) were called active. What follows is part of a selection rich in actives, with near analogues and random picks from the rest.
system: HepG2; test: cytotoxicity call (relative viability < 0.9); conditions: 10 µM

Row | SMILES | cytotoxicity call
1 | C[C@@H]1CCCCO[C@H](CN(C)C(=O)C2CCCCC2)[C@@H](C)CN([C@H](C)CO)C(=O)c2cc(NC(=O)C3CCCCC3)ccc2O1 | inactive
2 | O=C([O-])C(O)C(O)C(O)C(O)C(O)CO.O=C([O-])C(O)C(O)C(O)C(O)C(O)CO.[Ca+2] (centres undefined) | inactive
3 | C[C@@H]1CN([C@@H](C)CO)C(=O)c2cc(NS(=O)(=O)c3cccs3)ccc2O[C@@H](C)CCCCO[C@H]1CN(C)Cc1ccc2c(c1)OCO2 | inactive
4 | COc1ccc2c3c(n(c2c1)C)[C@@H](CO)N(C[C@]13CCN(CC1)C(=O)c1ccccc1F)C(=O)Nc1ccc(cc1)F | inactive
5 | O=C(C[C@@H]1CC=CCC[C@@H](Cc2ccc(F)cc2)C(=O)OC[C@@H](Cc2c[nH]c3ccccc23)NC1=O)N[C@H](CO)Cc1ccccc1 | active
6 | Cc1noc(C)c1S(=O)(=O)N(C)C[C@H]1Oc2c(NS(=O)(=O)c3ccccc3)cccc2C(=O)N([C@@H](C)CO)C[C@H]1C | inactive
7 | C[C@H](CO)N1C[C@H](C)[C@@H](CN(C)C(=O)Nc2cccc3ccccc23)OCCCC[C@H](C)Oc2ccc(NS(=O)(=O)c3cn(C)cn3)cc2C1=O | inactive
8 | C#CCN([C@H](/C=C/C1CC1)[C@@H](O)Cc1ccccc1)[C@@H](Cc1ccc(-n2cc(COc3ccccc3/C=C(C)/C=C/C(=O)NO)nn2)cc1)C(=O)OC | inactive
9 | COC(=O)Cc1csc(CC(N)=O)n1 | active
10 | C[C@]1(C(=O)NCc2ccccc2)c2ccccc2C(=O)N(Cc2ccccc2)[C@H]1c1ccc(COC(=O)NCCCCCC(=O)NO)cc1 | inactive
11 | C[C@H](CO)N1C[C@H](C)[C@@H](CN(C)Cc2ccc(C(F)(F)F)cc2)Oc2c(NS(=O)(=O)c3ccc(Cl)cc3)cccc2C1=O | inactive
12 | COc1cccc(S(=O)(=O)N2C[C@H](O)COC[C@@H]3O[C@H](CC(=O)NCCCN4CCOCC4)CC[C@H]32)c1 | inactive
13 | COc1ccc(S(=O)(=O)Nc2ccc3c(c2)CC(=O)N([C@@H](C)CO)C[C@H](C)[C@@H](CN(C)Cc2ccc(-c4ccccc4)cc2)O3)cc1 | inactive
14 | C=CCN(C(=O)[C@H]1N(C(C)(C)CO)C(=O)[C@H]2[C@H](C(=O)O)[C@@H]3C=C[C@@]21O3)C(C)(C)C | inactive
15 | COc1ccc(S(=O)(=O)Nc2ccc3c(c2)C(=O)N([C@@H](C)CO)C[C@@H](C)[C@@H](CN(C)C(=O)Nc2c(C)noc2C)OCCCC[C@@H](C)O3)cc1 | inactive
16 | COc1ccc(NC(=O)Nc2ccc3c(c2)C(=O)N([C@@H](C)CO)C[C@@H](C)[C@H](CN(C)Cc2ccc(Cl)c(Cl)c2)OCCCC[C@H](C)O3)cc1 | inactive
17 | Cc1noc(C)c1S(=O)(=O)Nc1ccc2c(c1)C(=O)N([C@@H](C)CO)C[C@H](C)[C@H](CN(C)Cc1ccc3c(c1)OCO3)O2 | inactive
18 | CC(C)C[C@H](NC(=O)CNC(=O)c1cc(Cl)ccc1Cl)B1OC(=O)C[C@](CC(=O)O)(C(=O)O)O1 | active
19 | COCCNC(=O)C[C@H]1CC[C@H]2[C@@H](COC[C@H](O)CN2C(=O)Nc2ccc3c(c2)OCO3)O1 | inactive
20 | C[C@H]1CN([C@@H](C)CO)C(=O)c2cc(NS(=O)(=O)c3cccs3)ccc2O[C@H]1CN(C)S(C)(=O)=O | inactive
21 | C[C@@H]1CCCCO[C@H](CN(C)C(=O)Nc2ccc3c(c2)OCO3)[C@H](C)CN([C@@H](C)CO)C(=O)c2cc(NS(=O)(=O)c3ccc(Cl)cc3)ccc2O1 | inactive
22 | Cn1cc(-c2cc3c(N4CCN(c5ncc([C@@](C)(N)c6ccc(F)cc6)cn5)CC4)ncnn3c2)cn1 | active
23 | C[C@H]1CN([C@@H](C)CO)C(=O)c2cc(NS(C)(=O)=O)ccc2O[C@H]1CN(C)C(=O)Nc1ccc(F)cc1 | inactive
24 | Cc1noc(C)c1NC(=O)N(C)C[C@H]1Oc2ccc(NS(C)(=O)=O)cc2CC(=O)N([C@@H](C)CO)C[C@H]1C | inactive
25 | C[C@@H]1CN([C@@H](C)CO)C(=O)c2cc(NC(=O)C3CCCCC3)ccc2O[C@H]1CN(C)Cc1ccc(Cl)c(Cl)c1 | inactive

Row | SMILES | cytotoxicity call
26 | CC(C)(C)CC(C)(C)c1cc(Cc2cc(C(C)(C)CC(C)(C)C)cc(-n3nc4ccccc4n3)c2O)c(O)c(-n2nc3ccccc3n2)c1 [listing 1 of 2 here] | inactive
27 | C[C@H]1CN([C@@H](C)CO)C(=O)c2cc(NS(=O)(=O)c3cn(C)cn3)ccc2O[C@@H]1CN(C)S(=O)(=O)c1ccc(Cl)cc1 | inactive
28 | O=C(O)[C@@H]1CCCC[C@@H]1C(=O)N1CCc2ccccc2[C@H]1CN1C(=O)c2ccccc2C1=O.O=C(O)[C@H]1CCCC[C@@H]1C(=O)N1CCc2ccccc2[C@H]1CN1C(=O)c2ccccc2C1=O | inactive
29 | CC(C)(C)CC(C)(C)c1cc(Cc2cc(C(C)(C)CC(C)(C)C)cc(-n3nc4ccccc4n3)c2O)c(O)c(-n2nc3ccccc3n2)c1 [listing 2 of 2 here] | inactive
30 | COC1OC2OC3(C)CCC4C(C)CCC(C1C)C24OO3 (centres undefined) | inactive
31 | CCC(=O)NCCC1CCc2ccc3c(c21)CCO3 (centres undefined) | active
32 | C[C@@H]1CN([C@H](C)CO)C(=O)c2cc(NC(=O)Nc3ccc(C(F)(F)F)cc3)ccc2O[C@@H](C)CCCCO[C@H]1CN(C)S(C)(=O)=O | active
33 | C[C@@H]1CN([C@@H](C)CO)C(=O)c2cc(NC(=O)CCCN(C)C)ccc2O[C@@H]1CN(C)Cc1ccccc1 | inactive
34 | Cc1noc(C)c1NC(=O)Nc1ccc2c(c1)C(=O)N([C@H](C)CO)C[C@H](C)[C@H](CN(C)C(=O)c1ccccc1)OCCCC[C@@H](C)O2 | inactive
35 | O=C1c2ccccc2[C@](Cc2ccccc2I)(C(=O)NCc2ccccc2)[C@H](c2ccc(CO)cc2)N1C1CCCCC1 | inactive
36 | Cc1noc(C)c1S(=O)(=O)Nc1ccc2c(c1)C(=O)N([C@@H](C)CO)C[C@@H](C)[C@H](CN(C)S(=O)(=O)c1ccc(Cl)cc1)O2 | inactive
37 | C[C@@H]1CCCCO[C@@H](CN(C)C(=O)Nc2ccc(C(F)(F)F)cc2)[C@@H](C)CN([C@H](C)CO)C(=O)c2cc(NC(=O)CCC(F)(F)F)ccc2O1 | inactive
38 | COc1ccc(NC(=O)Nc2ccc3c(c2)C(=O)N([C@@H](C)CO)C[C@H](C)[C@H](CN(C)Cc2ccncc2)OCCCC[C@H](C)O3)cc1 | inactive
39 | Cc1ccc(S(=O)(=O)Nc2cccc3c2O[C@H](CN(C)Cc2ccc(Cl)c(Cl)c2)[C@H](C)CN([C@H](C)CO)C3=O)cc1 | inactive
40 | COc1ccc(S(=O)(=O)Nc2ccc3c(c2)C(=O)N([C@@H](C)CO)C[C@@H](C)[C@@H](CN(C)C(=O)Nc2ccc(C(F)(F)F)cc2)OCCCC[C@@H](C)O3)cc1 | active
41 | CCN(CC)C(=S)SSC(=S)N(CC)CC | active
42 | C[C@@H]1CN([C@@H](C)CO)C(=O)c2cccc(NS(C)(=O)=O)c2O[C@H]1CN(C)C(=O)Nc1ccc2c(c1)OCO2 | inactive
43 | C[C@@H]1CCCCO[C@H](CN(C)Cc2ccc(Cl)c(Cl)c2)[C@H](C)CN([C@@H](C)CO)C(=O)c2cc(NS(=O)(=O)c3ccc(Cl)cc3)ccc2O1 | active
44 | Cc1ccc(S(=O)(=O)Nc2ccc3c(c2)C(=O)N([C@@H](C)CO)C[C@H](C)[C@H](CN(C)C(=O)NC2CCCCC2)OCCCC[C@H](C)O3)cc1 | inactive
45 | COc1ccc2c3c([nH]c2c1)[C@H](CO)N(C[C@]13CCN(CC1)Cc1ccccc1OC)C(=O)Nc1ccc(cc1)F | inactive
46 | Cc1ccc(S(=O)(=O)Nc2ccc3c(c2)CC(=O)N([C@H](C)CO)C[C@@H](C)[C@@H](CN(C)Cc2ccc(Cl)c(Cl)c2)O3)cc1 | active
47 | COc1ccc2c3c(n(c2c1)C)[C@H](CO)N(C[C@]13CCN(CC1)C(=O)CN1CCOCC1)C(=O)Nc1ccc(cc1)F | inactive
48 | CC(C)(C)[S@](=O)N1Cc2cc(C(=O)N3CCCCC3)nc(-c3cccc(-c4cccc(C#N)c4)c3)c2[C@@H]1CCO | inactive
49 | O=C1OCC=C[C@H]2O[C@@]34C=CCN(c5ccc(Cl)cc5)C(=O)[C@H]3N(CCCCCCO)C(=O)[C@@H]4[C@@H]12 | inactive
50 | COC(=O)C1C(O)CCC2CN3CCc4c([nH]c5ccccc45)C3CC21 (centres undefined) | inactive

Row | SMILES | cytotoxicity call
51 | COc1ccc([Si](C)(C)[C@@H]2[C@@H](CCn3cc(CCO)nn3)O[C@]3(C(=O)N(Cc4ccc(N5C(=O)c6cccc7cccc5c67)cc4)c4ccccc43)[C@H]2C)cc1 | active
52 | CO[C@H]1O[C@H](CO)[C@@H](OC(=O)Nc2ccccc2-c2ccccc2)[C@H](OC(=O)Nc2ccc3c(c2)OCO3)[C@@H]1OC(=O)Nc1ccc2c(c1)OCO2 | inactive
53 | Cc1cc(C(=O)Nc2cccc3c2O[C@@H](CN(C)S(=O)(=O)c2cn(C)cn2)[C@@H](C)CN([C@H](C)CO)C3=O)n(C)n1 | inactive
54 | COc1ccc(C[C@H](N)C(=O)N[C@H]2[C@@H](O)[C@H](n3cnc4c(N(C)C)ncnc43)O[C@@H]2CO)cc1 | active
55 | C[C@@H]1CN([C@H](C)CO)C(=O)Cc2cc(NC(=O)Cn3cnnn3)ccc2O[C@@H]1CN(C)Cc1ccc(C(=O)Nc2ccccc2N)cc1 | inactive
56 | COc1ccc(/C=C/CN(C/C=C/c2ccc(OC)cc2)CCCCNS(=O)(=O)c2cccc3cnccc23)cc1 | active
57 | C[C@H](CO)N1C[C@H](C)[C@@H](CN(C)Cc2ccc(C(=O)Nc3ccccc3N)cc2)Oc2c(NS(C)(=O)=O)cccc2C1=O | inactive
58 | CC(C)NC(=O)N(C)C[C@@H]1OCCCC[C@@H](C)Oc2ccc(NC(=O)C3CCCCC3)cc2C(=O)N([C@H](C)CO)C[C@@H]1C | inactive
59 | C[C@H]1CN([C@@H](C)CO)C(=O)CCCn2nncc2CO[C@H]1CN(C)C(=O)Nc1ccccc1C(F)(F)F | active
60 | C=CC[C@H](CC(=O)N(CCO)Cc1ccccc1)C(=O)N[C@H](COC(=O)[C@@H](CC=C)CC(=O)OC(C)(C)C)Cc1c[nH]c2ccccc12 | inactive
61 | COc1ccc(CN(C)C[C@@H]2Oc3c(NS(=O)(=O)c4cn(C)cn4)cccc3C(=O)N([C@@H](C)CO)C[C@@H]2C)cc1 | inactive
62 | C[C@H]1CCCCO[C@H](CN(C)C(=O)Nc2ccc3c(c2)OCO3)[C@@H](C)CN([C@@H](C)CO)C(=O)c2cc(NS(=O)(=O)c3ccc(F)cc3)ccc2O1 | inactive
63 | CC(C)(C)[S@](=O)N1Cc2cc(C(=O)NCC(F)(F)F)nc(-c3cccc(-c4cccc(F)c4)c3)c2[C@@H]1CCO | active
64 | C[C@@H]1CN([C@@H](C)CO)C(=O)c2cccc(NC(=O)Nc3ccc(C(F)(F)F)cc3)c2O[C@@H]1CN(C)C(=O)Nc1ccccc1 | inactive
65 | COc1ccc(NC(=O)N(C)C[C@@H]2Oc3ccc(NC(=O)CCN4CCOCC4)cc3C(=O)N([C@@H](C)CO)C[C@@H]2C)cc1 | inactive
66 | COc1cccc(S(=O)(=O)N(C)C[C@@H]2Oc3ncc(-c4cccc(C(=O)N(C)C)c4)cc3C(=O)N([C@@H](C)CO)C[C@H]2C)c1 | inactive
67 | COc1ccc(COC[C@]23NC(=S)N[C@H](c4ccccc4O2)[C@H]3CO[Si](C)(C)C(C)(C)C)cc1 | inactive
68 | Cc1cc(O)cc(C)c1Cl [listing 1 of 2 here] | active
69 | Cc1cc(O)cc(C)c1Cl [listing 2 of 2 here] | inactive
70 | C[C@@H]1CCCCO[C@@H](CN(C)Cc2ccc(C(=O)Nc3ccccc3N)cc2)[C@@H](C)CN([C@H](C)CO)C(=O)c2cc(NC(=O)c3ccccc3)ccc2O1 | active
71 | O=C(C[C@H]1CC[C@H](NC(=O)c2ccc(F)cc2)[C@H](CO)O1)NCc1ccncn1 | inactive
72 | COc1ccc2c3c(n(c2c1)C)[C@H](CO)N(C[C@]13CCN(CC1)Cc1ccccc1F)C(=O)Nc1ccc(cc1)F | inactive
73 | C[C@H](CO)N1C[C@H](C)[C@H](CN(C)Cc2ccc(C(F)(F)F)cc2)Oc2c(NC(=O)Nc3ccc4c(c3)OCO4)cccc2C1=O | inactive
74 | Cc1ccc(S(=O)(=O)N(C)C[C@@H]2OCCCC[C@H](C)Oc3ccc(NC(=O)NC4CCCCC4)cc3C(=O)N([C@H](C)CO)C[C@H]2C)cc1 | active

Reference: the antibiotic and cytotoxicity screens of Wong et al. (2023)
